Results filed as inconclusive are left out. Calls of active or inactive are those of the source. Rule for the calls: active = hit-call score of the fitted dose curve at least 0.9, where 1 is the maximum; inconclusive = response in the unintended direction; inactive = score below 0.9.
Target: human Androgen Receptor (AR), AR (gene 367) (UniProt P10275)
Test: ATG_hAR_EcoTox2: Attagene TRANS-FACTORIAL EcoTox-2 HepG2 Assay for human Androgen Receptor (AR)
Protocol: ATG_EcoTox2 is a cell-based, multiplexed assay created by modifying the existing Attagene TRANS-FACTORIAL system to include a panel of nuclear receptors from some or all the following species: human (Homo sapiens), african clawed frog (Xenopus laevis), rainbow trout (Oncorhynchus mykiss), japanese medaka (Oryzias latipes), and zebrafish (Danio rerio). The ECOTOX2-FACTORIAL format uses HepG2, a human liver cell line, with measurements taken at 24 hours after chemical dosing in a 24-well plate. ATG_hAR_EcoTox2 is one of 29 assay components calculated in the ATG_EcoTox2 assay. It is designed to make measurements of mRNA induction, a form of inducible reporter, as detected with fluorescence intensity signals by Reverse transcription polymerase chain reaction (RT-PCR) and Capillary electrophoresis technology.The assay endpoint ATG_hAR_EcoTox2 was analyzed in the positive analysis fitting direction relative to DMSO as the negative control and baseline of activity. Using a type of inducible reporter, measures of mRNA for gain-of-signal activity can be used to understand the reporter gene at the transcription factor-level as they relate to the gene AR. Furthermore, this assay endpoint can be referred to as a primary readout, because this assay has produced multiple assay endpoints where this one serves a reporter gene function. To generalize the intended target to other relatable targets, this assay endpoint is annotated to the nuclear receptor intended target family, where the subfamily is steroidal.
Human liver HepG2 cells are transiently transfected with multiple reporter transcription units (MRTUs) in 6-well plates using FuGene 6 reagent (Roche; 3 ml FuGene/1 mg DNA). The MRTU constructs are regulated by a cis-regulating element (promoter). Each RTU expresses a GAL4-UAS that regulates the transcription of a nearby target reporter gene sequence. A major difference between the CIS and TRANS system is that in CIS activities of endogenous TFs are measured, whereas the TRANS assay evaluates changes in activities of exogenous, chimeric NR-Gal4 proteins. […] At the end of 24 hour incubation, total RNA was isolated using TriZol reagent (Invitrogen). The isolated RNA is then reverse-transcribed using oligo(dT) primer and Mo-MLV reverse transcriptase (Invitrogen) with DNAse I (Ambion) treatment for 30 min. The one-tenth of the produced cDNA was amplified by PCR using Taq DNA polymerase (Invitrogen) and two reporter sequence-specific primers. […] The fragments were purified using Qiaquick PCR columns (Qiagen), analyzed on an ABI 3130xL genetic analyzer (Applied Biosystems) with peak positions identified by using a set of X-rhodamine (ROX)-labeled MapMarker1000 molecular weight standards (BioVentures). […]

human Androgen Receptor (AR), AR (gene 367), sequence (P10275 whole entry, looked up): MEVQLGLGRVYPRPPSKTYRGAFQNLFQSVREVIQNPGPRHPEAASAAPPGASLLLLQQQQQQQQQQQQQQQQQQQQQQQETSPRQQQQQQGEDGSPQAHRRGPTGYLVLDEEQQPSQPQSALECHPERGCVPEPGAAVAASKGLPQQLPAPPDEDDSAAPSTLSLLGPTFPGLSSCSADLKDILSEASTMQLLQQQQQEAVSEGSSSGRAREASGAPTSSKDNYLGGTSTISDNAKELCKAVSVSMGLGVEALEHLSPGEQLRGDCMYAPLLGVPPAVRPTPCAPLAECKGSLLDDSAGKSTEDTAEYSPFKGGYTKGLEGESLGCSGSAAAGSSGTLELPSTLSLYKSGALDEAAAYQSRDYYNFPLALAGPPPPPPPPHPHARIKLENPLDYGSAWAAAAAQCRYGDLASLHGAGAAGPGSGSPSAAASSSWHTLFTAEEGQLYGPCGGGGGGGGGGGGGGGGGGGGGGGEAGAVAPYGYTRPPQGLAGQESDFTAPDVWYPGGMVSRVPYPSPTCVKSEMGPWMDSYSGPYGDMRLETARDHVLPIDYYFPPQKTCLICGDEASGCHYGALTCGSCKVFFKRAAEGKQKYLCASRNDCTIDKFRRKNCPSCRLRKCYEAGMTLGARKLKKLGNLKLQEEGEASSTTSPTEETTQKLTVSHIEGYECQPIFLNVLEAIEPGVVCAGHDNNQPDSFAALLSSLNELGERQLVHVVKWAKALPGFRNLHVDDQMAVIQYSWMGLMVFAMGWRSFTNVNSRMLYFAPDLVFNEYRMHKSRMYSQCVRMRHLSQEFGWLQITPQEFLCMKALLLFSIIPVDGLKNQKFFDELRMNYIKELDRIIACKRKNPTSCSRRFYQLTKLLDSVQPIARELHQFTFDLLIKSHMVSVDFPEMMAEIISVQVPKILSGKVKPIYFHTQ

Q: With `CC(C)(Oc1ccc(C2CC2(Cl)Cl)cc1)C(=O)O` (centres undefined) as the molecule, how does the outcome read?
A: inactive

Q: `Cc1ccc(C)c(OCCCC(C)(C)C(=O)O)c1` was tested. Which outcome did it give?
A: inactive

Q: With `CC(C)OC(=O)C(C)(C)Oc1ccc(C(=O)c2ccc(Cl)cc2)cc1` as the molecule, how does the outcome read?
A: inactive

Q: For `CC(c1cc2ccccc2s1)N(O)C(N)=O` (centres undefined), which outcome is on record?
A: inactive

Source: PubChem BioAssay AID2284370 (EPA ToxCast)
